# In PubChem BioAssay (Tox21):
# Records with an inconclusive call do not appear. A number with no mark means an inactive call. Calls of active or inactive are those of the source. The call rests on the fitted dose curve; in most records, active means well fitted cell-killing curve with a large enough effect in the repeat runs; inconclusive means weak or mixed curves, or effect the other way; inactive means flat fitted curve, though single readings scatter.
# Assay: cAMP Responsive Elements (CRE) small molecule agonists, cell-based qHTS assay: qHTS cell viability counter screen (AID 2060914); further: nearly all actives have a fitted effect of over 50% in size
# Settings: CRE-bla HEK293T viability, CellTiter-Glo luminescence, 5 h; series mostly up to 92.4 µM; activity change, negative = cytotoxicity: at the top concentration
# Outline: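 Cells are seeded and incubated 18 h, treated with compounds in DMSO for 3 h, read for the bla reporter, then given CellTiter-Glo; luminescence is measured after 30 min at room temperature.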
# On the % scale 0 is the no-effect control and ±100 the full control effect; potency means the concentration at half of the fitted maximal effect.
SMILES,"activity change, negative = cytotoxicity",Potency
CC(=O)O[C@]1(C(C)=O)CC[C@H]2[C@@H]3C=C(Cl)C4=CC(=O)CC[C@]4(C)[C@H]3CC[C@@]21C,-10.1% [at 42.5 µM],–
Cc1ccc(S(=O)(=O)O)cc1C,–,inactive
O=C(c1ccccc1)c1cccc(O)c1,-9.08%,–
Cc1cc(CCN2CCN(c3nsc4ccccc34)CC2)cc2c1NC(=O)CC2(C)C,–,68.6 µM (active)
COC(=O)C(C)(C)C,-1.59%,–
CCCCCCCCCCCCCCCCN,-1.17% [at 42.5 µM],–
CC1(C)[C@@H](O)CC[C@]2(C)[C@H]3C(=O)C=C4[C@@H]5C[C@@](C)(C(=O)O)CC[C@]5(C)CC[C@@]4(C)[C@]3(C)CC[C@@H]12,-2.03%,–
Cc1c(C)c([N+](=O)[O-])c(C(C)(C)C)c([N+](=O)[O-])c1C,-16.7%,–
CCc1cc2cc(OC)c(OC)cc2c(Cc2ccccc2)n1,6.38% [at 42.5 µM],–
COc1cc(-c2ccc(=O)[nH]n2)ccc1OC(F)F,-14.4% [at 42.5 µM],–
COc1cc(C(=O)NC2CCN(C)CC2)ccc1Nc1ncc2c(n1)N(C1CCCC1)CC(F)(F)C(=O)N2C,-6.3%,–
O=c1[nH]c2cc(C(F)(F)F)c(N3CCOCC3)cc2n(CP(=O)(O)O)c1=O,0.014% [at 42.5 µM],–
C=CC(=O)OCC(O)COc1ccccc1 (stereo not given),6%,–
CC1CCc2cc(F)cc3c(=O)c(C(=O)O)cn1c23 (stereo not given),-3.78% [at 42.5 µM],–
CC/C=C\C/C=C\C/C=C\CCCCCCCC(=O)O,–,inactive
C[C@]12C[C@H](O)[C@H]3[C@@H](CCC4=CC(=O)CC[C@@]43C)[C@@H]1CC[C@@H]2C(=O)CO,–,inactive
CN(C(=O)CN(CCO)CC(=O)N(C)C(C)(C)Cc1ccccc1)C(C)(C)Cc1ccccc1,-7.7% [at 42.5 µM],–
CCCCCCOC(=O)C(C)CC (stereo not given),-1.48%,–
CC1=CC(=O)CC(C)(C)C1,–,inactive
CN(C)CCN(Cc1cccs1)c1ccccn1,–,inactive

SMILES,"activity change, negative = cytotoxicity",Potency
CCC1(c2cnc[nH]2)Cc2ccccc2C1,-0.602% [at 42.5 µM],–
CCCCCCCCCCCCCCCO,–,inactive
Fc1ccc(C(c2ccc(F)cc2)N2CCN(C/C=C/c3ccccc3)CC2)cc1,-24% [at 42.5 µM],–
CCCN1CCCC[C@H]1C(=O)Nc1c(C)cccc1C,-2.61% [at 42.5 µM],–
Cc1nn(C)c(Oc2ccccc2)c1/C=N/OCc1ccc(C(=O)OC(C)(C)C)cc1,-15.9%,–
CCCCSCCCC,5.97%,–
FC1(F)C(F)(F)C(F)(F)C2(F)C(F)(C1(F)F)C(F)(F)C(F)(F)C1(F)C(F)(F)C(F)(F)C(F)(F)C(F)(F)C12F (stereo not given),-5.98%,–
CCC(C)[O-].CCC(C)[O-].CCOC(=O)/C=C(/C)[O-].[Al+3],5.77%,–
[Cl][Eu]([Cl])[Cl],9.99%,–
OCC(O)[C@@H](O)[C@H](O)[C@H](O)CO[C@H]1O[C@H](CO)[C@@H](O)[C@H](O)[C@H]1O (stereo not given in full),19.7%,–
COc1cc(NC(=O)CC(C)=O)c(OC)cc1Cl,–,inactive
Cc1ccc(C(C)(C)O)cc1,-0.552%,–
FC(F)(F)c1ccccc1Cl,3.02%,–
CCn1cc(C(=O)O)c(=O)c2cnc(N3CCNCC3)nc21,-0.615% [at 42.5 µM],–
CC(C)(C)c1ccc(N)cc1,9.12%,–
O=[N+]([O-])c1cc(C2CCCCC2)c(O)c([N+](=O)[O-])c1,-26.8%,–
CC(=O)OC1CC(C)OC(C)O1 (stereo not given),–,inactive
Cc1ccccc1C(=O)Nc1ccc(C(=O)N2CCCC(O)c3cc(Cl)ccc32)c(C)c1 (stereo not given),6.13% [at 42.5 µM],–
NC(=O)CCCCC1CCSS1 (stereo not given),23% [at 42.5 µM],–
O=[N+]([O-])c1ccc(O)c2ncccc12,7.77% [at 42.5 µM],–
